Screens: PubChem, The Scripps Research Institute Molecular Screening Center
M1 PAM parental: M1 PAM counterscreen hit in parental CHO-K1 cells; AID 602247; ATP EC20, Fluo-8 calcium fluorescence; 0% at ATP EC20, 100% at ATP max; 0.02% of 360,000 active; activation, % at 3 µM;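 active = activation above the run cutoff, the mean activation of all test compounds plus 3 SD, cut at about 40% in these data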;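 also: peak over basal fluorescence ratio in a 140 s read after ATP addition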
M1 antag: blocks human M1 muscarinic receptor; P11229; CHO-K1 hM1, Fluo-8 calcium fluorescence, ACh EC80 antagonist; AID 588852; inhibition, % at 3 µM; 1.3% of 360,000 active;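 active = percent inhibition above its own plate's cutoff, namely the mean of that plate's compound wells plus 3 SD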;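 also: peak over basal fluorescence ratio during 140 s after agonist addition; 0% = ACh EC80 plus DMSO and 100% = DMSO alone without agonist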
Target sequence (P11229 whole entry, looked up): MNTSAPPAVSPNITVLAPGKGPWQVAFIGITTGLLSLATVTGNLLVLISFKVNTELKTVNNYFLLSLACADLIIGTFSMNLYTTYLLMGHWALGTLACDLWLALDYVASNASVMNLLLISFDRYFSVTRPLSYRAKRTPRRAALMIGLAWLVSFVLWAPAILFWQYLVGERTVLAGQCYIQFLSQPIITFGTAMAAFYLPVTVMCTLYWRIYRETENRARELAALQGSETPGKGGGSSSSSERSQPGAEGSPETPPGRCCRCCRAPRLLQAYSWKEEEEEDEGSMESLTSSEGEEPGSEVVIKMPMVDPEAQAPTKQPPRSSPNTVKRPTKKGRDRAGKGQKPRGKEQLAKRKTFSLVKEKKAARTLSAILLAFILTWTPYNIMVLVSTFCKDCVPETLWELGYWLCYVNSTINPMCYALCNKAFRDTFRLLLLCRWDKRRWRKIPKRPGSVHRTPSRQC
M1 PAM: human CHRM1 positive allosteric modulation; P11229; CHO-K1 hM1, Fluo-8 calcium fluorescence, ACh EC20; 0% = ACh EC20, 100% = maximal ACh; activation, % at 3 µM; 0.088% of 360,000 active; AID 588819; in the data active = activation above about 19%, passing the limit was not always enough
M1 ag: activates human CHRM1 receptor. activation, % at 3 µM. CHO-K1 hM1, Fluo-8 calcium fluorescence, agonist mode; 0% DMSO, 100% acetylcholine EC100. 0.33% of 360,000 active;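 active = activation above the run's mean compound activation plus 3 SD, cut at about 16% in these data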;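 also: peak over basal fluorescence ratio within a 140 s kinetic read after compound addition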
CHO-K1 Ca antag: nonselective inhibitor or artifact in parental CHO-K1 cells. ATP-induced calcium, Fluo-8 fluorescence. inhibition, % at 3 µM. 0.6% of 360,000 active. AID 602250;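 active = inhibition above a per-plate cutoff, the plate's mean sample inhibition plus 3 SD, cut at about 24% in these data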;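 also: 0% = DMSO plus EC80 ATP and 100% = DMSO alone without ATP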
CHO-K1 Ca ag: nonselective activator or artifact in parental CHO-K1 cells; AID 602248; activation, % at 3 µM; Fluo-8 calcium fluorescence; scaled to maximal ATP response, vehicle zero; 0.48% of 360,000 active; in the data active = activation above about 15%;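 also: untransfected CHO-K1 host cells lacking M1 receptor as counterscreen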
Starred values were filed as active, the others as inactive. Only some compounds are listed: those with a hit (about 2.3% of all), similar ones and a draw of the others.

SMILES	M1 PAM parental	M1 antag	M1 PAM	M1 ag	CHO-K1 Ca antag	CHO-K1 Ca ag
COc1ccccc1N1C(=O)c2cccc3c(N(C)CCO)ccc(c23)C1=O	7.0	-16.9	8.0	10.8	-0.5	13.4
NC(=O)c1ccsc1NC(=O)COC(=O)Cc1ccccc1[N+](=O)[O-]	-16.8	10.4	-14.4	4.0	31.3*	9.1
C=CC[C@@H](CC(=O)N[C@H](CO)Cc1ccccc1)C(=O)NC[C@H](OC(=O)[C@@H](CC=C)Cc1ccc(F)cc1)c1ccccc1	1.5	34.3*	-18.6	-3.6	-4.1	3.9
Cc1cc(C)c(C(=O)Nc2ccc(Br)c(C(F)(F)F)c2)c(C)c1	10.2	64.8*	-27.2	-11.9	8.3	6.1
COc1ccc2c(CC(=O)NC(Cc3ccc(Cl)cc3)C(=O)O)cc(=O)oc2c1C (stereo not given)	10.3	-7.3	8.8	-1.9	-14.2	1.6
O=C(O)c1cccc(Nc2nc(-c3ccc([N+](=O)[O-])cc3)nc3ccccc23)c1	6.7	-9.4	2.2	-2.1	-6.8	2.2
O=C(COC(=O)CNC(=O)c1ccco1)NCCN1C(=O)CSC1=O	-5.6	2.5	5.4	-1.9	30.6*	-0.2
O=C(NCc1ccccc1)C1CCN(S(=O)(=O)c2ccc(N3CCCC3=O)cc2)CC1	15.7	-17.5	12.0	-1.0	-5.2	5.6
c1ccc(C2[C@H]3CN(CC4CCCCC4)[C@H](c4ccccc4)C34CC2(c2ccccc2)C4)cc1 (stereo not given in full)	13.0	7.8	-10.4	-9.2	-10.6	0.8
COC(=O)C(NC(=O)c1ccccc1Cl)(Nc1ncc(S(=O)(=O)c2ccc([N+](=O)[O-])cc2)s1)C(F)(F)F (stereo not given)	17.7	9.9	1.6	21.9*	2.5	10.2
O=C(NCC(F)(F)F)[C@H]1O[C@@H](n2ccc(=O)[nH]c2=O)[C@H](O)[C@@H]1O	12.9	-1.1	4.4	-1.1	-1.1	0.6
CC(C)=N/N=C(\c1cccc([N+](=O)[O-])c1)C12CN3CN(CN(C3)C1)C2	25.1	62.0*	-21.2	15.3	-13.8	1.0
O=C(Nc1ccn(CCCN2CCN(c3ncccn3)CC2)c(=O)n1)OCc1ccccc1	2.7	22.0*	-19.4	-12.3	3.0	0.2
COc1cc(C(=O)O)ccc1OCc1ccncc1	5.8	-17.3	15.7	-0.9	0.5	0.0
O=C(c1ccncc1)N1CCN(CCc2ccccc2)CC1	-4.2	-16.2	10.6	-5.7	-0.1	0.4
O=c1cc2c(nn1Cc1cccc(Cl)c1)-c1ccccc1CC2	1.1	-13.4	-7.8	-5.1	47.2*	2.9
Cc1cc(NC(=O)COc2ccc(Cl)cc2Cl)n(-c2ccccc2)n1	-2.7	0.3	-1.4	-3.3	10.3	0.6
Cc1sc2ncnc(NCC(O)c3ccc([N+](=O)[O-])cc3)c2c1C (stereo not given)	-0.2	33.6*	-20.3	0.3	27.1*	18.0*
Nc1c(Cl)ncnc1N/N=C/c1ccncc1	-20.0	-9.0	8.2	-1.6	25.7*	-0.6
NC1=NC2(CCCCC2)n2c(nc3ccccc32)N1	9.1	-12.5	-7.1	-4.3	-9.5	-0.1
CN(C)/C=N/c1cnc(C(=O)c2ccc(Cl)cc2)n1C	-5.7	10.2	26.0*	-1.5	7.5	0.5
c1ccc(CN2CCN(Cc3nnc(-c4ccccc4)o3)CC2)cc1	12.1	34.8*	-15.6	-6.5	-9.1	2.0
CCOC(=O)N1CCN(C(=O)/C(=C/c2ccc(OC)c(OC)c2)NC(=O)c2ccccc2)CC1	12.9	-4.7	10.6	-4.1	-0.6	-0.1
COc1ccc(C(=S)N2CCN(c3cccc(Cl)c3)CC2)cc1	7.2	9.6	-3.4	-3.7	-14.0	0.3
Cc1cc(C)cc(OCC(=O)OCC(=O)NCc2cccs2)c1	-11.2	10.2	3.6	-4.3	30.9*	0.1
CNS(=O)(=O)c1cnccc1N1CCN(C)CC1	17.3	-4.7	6.0	-11.7	4.8	2.9
O=C(CSc1n[nH]c(=O)[nH]c1=O)Nc1ccc(SC(F)F)cc1	14.4	-0.9	5.0	-0.1	-10.8	0.2
